Laboratory results as given in PubChem BioAssay (NCI).
Compounds without any hit were thinned out: in the full panel of roughly 83,000, 20% have a hit.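 Compound tested at a single concentration for 48 hours in 96-well plates; a percent growth value below 10 was scored as active.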 A number with no mark means an inactive call. Calls of active or inactive are those of the source.

These compounds were tested on A549/ATCC NSCLC (assay: NCI-60 one-dose screen, 48 h (100 = growth as untreated, 0 = no growth, -100 = all killed)). Conditions: 10 µM unless noted.

For COC(=O)[C@]12CC[C@@H](C)[C@H](C)[C@@H]1C1=CC[C@@H]3[C@@]4(C)C(C=O)=C[C@@](C)(COC(=O)c5ccco5)C4=CC[C@@]3(C)[C@]1(C)CC2, the growth was 8.76% (active).

Point of comparison: NC(=S)Nc1cccc(O)c1, growth 99.8%. Against it:
- Nc1n[nH]c2cc(F)c([C@@H]3Nc4c(F)cc5[nH]ncc5c4[C@H]4C5CCC(C5)[C@@H]34)cc12 (some centres not stated) — lower, 19.4%
- CC1(c2ccccc2)NC(=O)N(NC(=O)CSc2nc(-c3cccs3)nc3ccccc23)C1=O (configuration not stated) — lower, 79.1%
- CC(C)C(=O)Nc1n[nH]c2cc(-c3cccc(NS(=O)(=O)C4CC4)c3)ccc12 — lower, 80.3%
- COc1c(CCC[P+](c2ccccc2)(c2ccccc2)c2ccccc2)cc2c(c1OC)OCO2 — lower, 40%
- CN(C)CC1=NC2SC=C(c3ccccc3)C2C(=O)N1CC#N (configuration not stated) — lower, 96.3%
- Cc1cc(C)c2c(-c3nnc(N)s3)cc(=O)oc2c1 — higher, 104%
- C[C@]12CC[C@@H]3c4cc(OC(F)F)c(O)cc4CC[C@H]3[C@@H]1CC[C@@H]2OS(N)(=O)=O — lower, 31.3%
- O=C(Nc1ccc(-n2cc(-c3ccncc3)c(-c3ccc(Cl)c(O)c3)n2)cc1)N1CCOCC1 — higher, 111%
- COc1ccc(-c2cc(-c3cc(OC)c(OC)c(OC)c3)c(C#N)c(N3CCOCC3)n2)cc1O — lower, 65.8%
- COC(=O)CCC1=C(C)C2=NC1=CC1=NC(=CC3=NC(=Cc4[nH]c(/c(=C(/C)O)c4C)=C2)C(C(C)=O)=C3C)C(C)=C1CCC(=O)OC — lower, 88.6%
